Data from PubChem BioAssay (NCATS).
Records with an inconclusive call do not appear. Activity calls are given as the source filed them. Unless noted, the call rests on the fitted dose curve; in most records, active means well fitted curve in the direction sought with a large enough effect; inconclusive means small, poorly fitted or top-dose-only effect, or another doubt; inactive means no such curve, though single readings can be large; an effect the other way counts as inactive or inconclusive.

Tests used:
[1] = molecular target: Rap guanine nucleotide exchange factor 3 (Homo sapiens) (UniProt O95398); test: Confirmatory qHTS for antagonist of cAMP-regulated guanine nucleotide exchange factor 3 (EPAC1) (AID 1645880); details: EPAC1 Rap1B-BODIPY-GDP exchange, fluorescence; activity, negative = inhibition: at 115 µM (top of the series); further: nearly all actives have a fitted effect of over 55% in size; further: potency means the concentration at half of the fitted maximal effect;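 on activity, negative = inhibition: plate controls were DMSO only for no effect and full effect of the ATA control for full effect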
In short: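 Released BODIPY-GDP fluoresces less than Rap1-bound BODIPY-GDP; the signal is followed at 480/540 nm at 5-min intervals over 30 min, after 5 min at room temperature. Reactions contain 100 nM EPAC1, 250 nM RAP1B-BODIPY-GDP and 50 uM GDP; results are normalized to ATA and DMSO.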

[2] = molecular target: Rap guanine nucleotide exchange factor 4 (Homo sapiens) (UniProt Q8WZA2); test: Confirmatory qHTS for agonist of cAMP-regulated guanine nucleotide exchange factor 4 (EPAC2) (AID 1645884);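 further: nucleotide exchange releases bodipy-GDP from Rap1 and this lowers its fluorescence; nearly all actives have a fitted effect of over 65% in size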; further: potency means the concentration at half of the fitted maximal effect; on activation: on the % scale 0 is the no-effect control and ±100 the full control effect
[3] = molecular target: Rap guanine nucleotide exchange factor 4 (Homo sapiens) (UniProt Q8WZA2); test: Confirmatory qHTS for antagonist of cAMP-regulated guanine nucleotide exchange factor 4 (EPAC2) (AID 1645885); further: nearly all actives have a fitted effect of over 25% in size; further: potency means the concentration at half of the fitted maximal effect; on activity change, negative = inhibition: on the % scale 0 is the no-effect control and ±100 the full control effect
[4] = molecular target: Cytochrome P450 1A2 (Homo sapiens) (UniProt P05177); test: p450-cyp1a2 (AID 410; calls by dose curve; further: potency means the concentration at half of the fitted maximal effect)
In short: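 20nM CYP1A2, 100uM Luciferin-ME (=Km), 100mM KPO4; cpd 10 min RT; +NADPH regen, 60 min RT; stop/detect 20 min; luminescence. Normalized to furafylline 57 uM = full inhibition.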

[5] = molecular target: Glucocorticoid receptor (Homo sapiens) (UniProt P04150); test: GR-GFP Redistribution (AID 450;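 active means compounds whose dose series gives a full or clear partial fitted curve of increased nuclear translocation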; further: potency means the concentration at half of the fitted maximal effect); details: U2OS GR-GFP nuclear translocation, laser cytometry, 2 h
[6] = molecular target: Mitogen-activated protein kinase 10 (Mus musculus) (UniProt Q61831); test: JNK3 AlphaScreen Assay (AID 530; active means well fitted curve in either direction with a large enough effect, not every such curve was filed as active;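 further: kinase came from lysate of stimulated human HepG2 cells; potency means the concentration at half of the fitted maximal effect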)
In short: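 HepG2 lysate (IL-1b/TNFa pre-activated) + biotin-GST-cJun 1-79 + anti-pSer73 cJun; cpd titration, 15 min RT; ATP 10 uM start; Tris pH 7.6, MgCl2, DTT, vanadate; beads in EDTA buffer; AlphaScreen.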

[7] = molecular target: Cytochrome P450 3A4 (Homo sapiens) (UniProt P08684); test: qHTS Assay for Inhibitors and Substrates of Cytochrome P450 3A4 (AID 884); further: potency means the concentration at half of the fitted maximal effect; nearly all actives have a fitted effect of over 50% in size
In short: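 Luminescent readout of luciferin produced by CYP3A4 (20 nM) dealkylation of Luciferin-PPXE, 25 uM (its KM). NADPH-driven reaction ran 60 min at RT after 10 min compound preincubation; data scaled to 57 uM ketoconazole as 100% inhibition.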

[8] = molecular target: Cytochrome P450 2D6 (Homo sapiens) (UniProt P10635); test: qHTS Assay for Inhibitors and Substrates of Cytochrome P450 2D6 (AID 891); further: potency means the concentration at half of the fitted maximal effect; nearly all actives have a fitted effect of over 60% in size
In short: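 Luminescent read-out of luciferin formed by 5 nM human CYP2D6 demethylating 30 uM Luciferin-ME EGE (Km level) over 60 min at room temperature after NADPH regeneration addition. Data normalized to full inhibition by 1.43 uM quinidine.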

[9] = molecular target: Cytochrome P450 2C19 (Homo sapiens) (UniProt P33261); test: qHTS Assay for Inhibitors and Substrates of Cytochrome P450 2C19 (AID 899); further: potency means the concentration at half of the fitted maximal effect; nearly all actives have a fitted effect of over 60% in size
In short: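 Signal comes from luciferase acting on luciferin released by CYP2C19-mediated hydroxylation of Luciferin-H EGE, 10uM (KM). Assay mix: 5nM enzyme, 50mM KPO4; 60 min at 37C with NADPH regeneration. Data normalized against 57uM ketoconazole.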

[10] = molecular target: DNA dC->dU-editing enzyme APOBEC-3G (Homo sapiens) (UniProt Q9HC16); test: qHTS for inhibitors of Vif-A3G interactions: Validation (AID 588379); further: 0% is about no effect
In short: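 Yellow fluorescence (Ex 488, Em 500-530) of Vif-coexpressing HeLa A3G-eYFP cells, scanned by Acumen cytometer, reports blocked A3G degradation. Cells plated at 700/well overnight at 37 deg C before compound addition, then a further overnight compound incubation at 37 deg C.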

[11] = molecular target: Rap guanine nucleotide exchange factor 3 (Homo sapiens) (UniProt O95398); test: Confirmatory qHTS for agonist of cAMP-regulated guanine nucleotide exchange factor 3 (EPAC1) (AID 1645881);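 further: EPAC1 catalysed release of BODIPY-GDP from Rap1B seen as fluorescence loss; 100% = effect of cAMP agonist control; nearly all actives have a fitted effect of over 75% in size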
[12] = molecular target: Rap guanine nucleotide exchange factor 3 (Homo sapiens) (UniProt O95398); test: Counterscreen qHTS for antagonist of cAMP-regulated guanine nucleotide exchange factor 3 (EPAC1) (AID 1645888); further: % of control where 0% means no effect
In short: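 Rap1B–BODIPY-GDP (250 nM) with 50 uM GDP; compounds pin-transferred to 9.74 nM–152 uM final (activator) or from 7.32 nM upwards (inhibitor). Fluorescence Ex/Em 480/540 nm read at 5 and 30 min, then after adding cAMP or buffer, at room temperature.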

Sequence of Rap guanine nucleotide exchange factor 3 (Homo sapiens) (O95398 whole entry, looked up): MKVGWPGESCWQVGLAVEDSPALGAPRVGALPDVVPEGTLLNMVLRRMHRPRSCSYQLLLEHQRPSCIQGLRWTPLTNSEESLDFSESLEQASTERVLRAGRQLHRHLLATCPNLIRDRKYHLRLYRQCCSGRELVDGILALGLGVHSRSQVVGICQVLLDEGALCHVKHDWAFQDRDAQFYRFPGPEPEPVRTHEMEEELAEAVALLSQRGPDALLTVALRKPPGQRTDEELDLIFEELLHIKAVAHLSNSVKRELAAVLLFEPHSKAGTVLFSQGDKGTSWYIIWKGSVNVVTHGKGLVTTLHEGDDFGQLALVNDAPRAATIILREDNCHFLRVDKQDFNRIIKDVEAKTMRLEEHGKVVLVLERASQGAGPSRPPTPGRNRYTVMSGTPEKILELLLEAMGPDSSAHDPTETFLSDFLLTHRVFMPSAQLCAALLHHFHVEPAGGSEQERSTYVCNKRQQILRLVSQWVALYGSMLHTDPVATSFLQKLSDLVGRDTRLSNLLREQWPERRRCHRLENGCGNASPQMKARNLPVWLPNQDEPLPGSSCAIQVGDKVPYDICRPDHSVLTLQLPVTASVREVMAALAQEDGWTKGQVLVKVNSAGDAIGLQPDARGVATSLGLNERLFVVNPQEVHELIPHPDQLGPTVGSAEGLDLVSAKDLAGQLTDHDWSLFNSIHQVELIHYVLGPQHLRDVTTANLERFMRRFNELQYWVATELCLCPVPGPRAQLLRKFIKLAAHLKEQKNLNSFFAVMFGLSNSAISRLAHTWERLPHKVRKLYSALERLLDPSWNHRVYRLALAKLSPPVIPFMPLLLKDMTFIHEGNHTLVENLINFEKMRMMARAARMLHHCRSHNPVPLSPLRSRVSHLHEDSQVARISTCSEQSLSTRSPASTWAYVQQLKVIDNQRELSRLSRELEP
Sequence of Rap guanine nucleotide exchange factor 4 (Homo sapiens) (Q8WZA2 whole entry, looked up): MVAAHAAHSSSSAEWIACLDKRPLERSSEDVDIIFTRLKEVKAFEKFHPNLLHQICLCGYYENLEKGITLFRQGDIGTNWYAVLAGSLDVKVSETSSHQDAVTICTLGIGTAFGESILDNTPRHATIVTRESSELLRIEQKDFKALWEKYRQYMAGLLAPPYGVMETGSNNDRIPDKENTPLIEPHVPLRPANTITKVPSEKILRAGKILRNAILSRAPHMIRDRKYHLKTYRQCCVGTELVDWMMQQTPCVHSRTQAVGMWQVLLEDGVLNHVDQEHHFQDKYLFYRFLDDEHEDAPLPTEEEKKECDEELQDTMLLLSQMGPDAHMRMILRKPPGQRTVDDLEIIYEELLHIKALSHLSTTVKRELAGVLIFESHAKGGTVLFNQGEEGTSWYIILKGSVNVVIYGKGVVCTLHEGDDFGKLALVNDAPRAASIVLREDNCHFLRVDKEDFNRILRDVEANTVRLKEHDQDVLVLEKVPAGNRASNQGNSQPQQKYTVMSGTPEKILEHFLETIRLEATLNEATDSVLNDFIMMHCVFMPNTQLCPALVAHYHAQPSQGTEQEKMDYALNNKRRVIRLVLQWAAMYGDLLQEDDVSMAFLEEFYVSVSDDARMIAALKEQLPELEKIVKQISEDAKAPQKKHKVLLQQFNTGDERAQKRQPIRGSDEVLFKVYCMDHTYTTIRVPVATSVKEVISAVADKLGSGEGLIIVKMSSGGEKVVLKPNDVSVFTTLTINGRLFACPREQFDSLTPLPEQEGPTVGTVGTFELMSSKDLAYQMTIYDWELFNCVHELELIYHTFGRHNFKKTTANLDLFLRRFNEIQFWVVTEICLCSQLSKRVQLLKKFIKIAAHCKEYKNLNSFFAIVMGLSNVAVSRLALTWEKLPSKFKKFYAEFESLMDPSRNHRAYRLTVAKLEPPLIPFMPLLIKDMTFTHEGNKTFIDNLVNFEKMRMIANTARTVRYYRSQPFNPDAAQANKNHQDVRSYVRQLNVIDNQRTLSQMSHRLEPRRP
Sequence of DNA dC->dU-editing enzyme APOBEC-3G (Homo sapiens) (Q9HC16 whole entry, looked up): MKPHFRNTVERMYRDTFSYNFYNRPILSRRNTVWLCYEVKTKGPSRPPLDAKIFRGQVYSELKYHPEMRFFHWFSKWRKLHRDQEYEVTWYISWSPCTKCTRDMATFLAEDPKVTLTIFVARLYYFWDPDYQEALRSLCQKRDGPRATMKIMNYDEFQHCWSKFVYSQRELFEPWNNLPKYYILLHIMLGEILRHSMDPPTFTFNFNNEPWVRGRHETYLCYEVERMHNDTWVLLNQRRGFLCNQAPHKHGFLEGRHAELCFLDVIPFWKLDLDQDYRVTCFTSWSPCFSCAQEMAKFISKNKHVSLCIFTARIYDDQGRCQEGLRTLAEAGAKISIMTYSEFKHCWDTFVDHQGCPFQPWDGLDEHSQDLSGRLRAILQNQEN
Sequence of Glucocorticoid receptor (Homo sapiens) (P04150 whole entry, looked up): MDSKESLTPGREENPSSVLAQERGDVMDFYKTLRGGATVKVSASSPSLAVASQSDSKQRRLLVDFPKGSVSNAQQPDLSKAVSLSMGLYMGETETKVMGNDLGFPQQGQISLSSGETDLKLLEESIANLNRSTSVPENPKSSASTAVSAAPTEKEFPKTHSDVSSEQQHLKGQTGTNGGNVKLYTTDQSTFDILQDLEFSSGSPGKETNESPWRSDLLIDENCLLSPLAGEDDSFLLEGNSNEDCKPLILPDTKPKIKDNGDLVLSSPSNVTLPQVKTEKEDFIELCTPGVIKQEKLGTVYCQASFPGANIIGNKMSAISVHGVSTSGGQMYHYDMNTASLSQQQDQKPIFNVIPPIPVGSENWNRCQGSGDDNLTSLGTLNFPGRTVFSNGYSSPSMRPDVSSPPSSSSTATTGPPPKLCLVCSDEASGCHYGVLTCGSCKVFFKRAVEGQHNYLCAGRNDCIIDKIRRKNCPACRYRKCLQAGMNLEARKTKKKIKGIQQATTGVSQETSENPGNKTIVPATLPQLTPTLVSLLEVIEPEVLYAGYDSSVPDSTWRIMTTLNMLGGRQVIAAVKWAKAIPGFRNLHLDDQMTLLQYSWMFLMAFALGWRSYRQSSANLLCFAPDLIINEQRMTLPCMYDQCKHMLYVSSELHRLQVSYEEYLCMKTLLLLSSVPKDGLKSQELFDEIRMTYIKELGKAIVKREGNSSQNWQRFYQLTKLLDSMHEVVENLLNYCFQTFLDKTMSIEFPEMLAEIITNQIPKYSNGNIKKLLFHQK
Sequence of Cytochrome P450 3A4 (Homo sapiens) (P08684 whole entry, looked up): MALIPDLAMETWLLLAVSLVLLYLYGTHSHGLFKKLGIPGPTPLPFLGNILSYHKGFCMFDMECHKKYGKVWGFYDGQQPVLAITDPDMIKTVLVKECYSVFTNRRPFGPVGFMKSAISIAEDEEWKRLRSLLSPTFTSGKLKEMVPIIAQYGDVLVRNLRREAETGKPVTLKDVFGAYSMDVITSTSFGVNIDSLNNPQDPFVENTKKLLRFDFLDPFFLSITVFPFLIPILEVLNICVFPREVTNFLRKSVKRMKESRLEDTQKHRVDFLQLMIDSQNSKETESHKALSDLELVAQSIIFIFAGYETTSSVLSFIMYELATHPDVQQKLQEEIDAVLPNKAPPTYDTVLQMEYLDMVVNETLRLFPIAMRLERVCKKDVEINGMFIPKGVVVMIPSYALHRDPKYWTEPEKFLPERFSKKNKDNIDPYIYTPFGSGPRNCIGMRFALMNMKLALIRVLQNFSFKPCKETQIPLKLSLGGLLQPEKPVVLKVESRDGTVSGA
Sequence of Cytochrome P450 2C19 (Homo sapiens) (P33261 whole entry, looked up): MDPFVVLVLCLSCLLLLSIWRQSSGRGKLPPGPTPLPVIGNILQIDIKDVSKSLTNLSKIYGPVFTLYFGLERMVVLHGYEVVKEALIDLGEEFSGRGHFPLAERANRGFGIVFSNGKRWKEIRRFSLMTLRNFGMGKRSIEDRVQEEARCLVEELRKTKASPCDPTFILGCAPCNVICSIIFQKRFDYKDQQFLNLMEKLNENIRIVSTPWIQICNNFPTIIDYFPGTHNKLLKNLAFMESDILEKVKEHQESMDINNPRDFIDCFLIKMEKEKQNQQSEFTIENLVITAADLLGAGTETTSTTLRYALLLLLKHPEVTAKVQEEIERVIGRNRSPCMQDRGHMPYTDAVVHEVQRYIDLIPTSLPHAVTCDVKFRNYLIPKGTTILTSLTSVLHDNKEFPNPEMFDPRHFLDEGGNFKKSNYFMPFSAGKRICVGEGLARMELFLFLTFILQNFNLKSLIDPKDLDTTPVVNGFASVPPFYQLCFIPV
Sequence of Cytochrome P450 2D6 (Homo sapiens) (P10635 whole entry, looked up): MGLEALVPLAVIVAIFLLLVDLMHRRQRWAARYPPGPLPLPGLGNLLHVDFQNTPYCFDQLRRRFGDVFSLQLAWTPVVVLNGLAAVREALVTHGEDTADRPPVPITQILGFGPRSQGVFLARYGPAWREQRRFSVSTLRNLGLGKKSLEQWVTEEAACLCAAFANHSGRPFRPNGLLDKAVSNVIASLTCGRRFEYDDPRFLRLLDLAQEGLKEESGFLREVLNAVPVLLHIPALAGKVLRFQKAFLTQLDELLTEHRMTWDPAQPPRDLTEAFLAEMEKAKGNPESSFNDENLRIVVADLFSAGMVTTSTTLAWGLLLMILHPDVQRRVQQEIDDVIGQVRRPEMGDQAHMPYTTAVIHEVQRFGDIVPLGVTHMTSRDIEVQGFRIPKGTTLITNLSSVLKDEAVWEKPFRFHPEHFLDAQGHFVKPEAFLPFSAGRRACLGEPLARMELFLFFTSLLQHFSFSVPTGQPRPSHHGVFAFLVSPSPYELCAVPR

CCOc1ccc2c(ccc(/C=C/c3cc(C)c4cccnc4c3O)[n+]2C)c1
active: Potency [1] 60.1 µM | Potency [2] 70.8 µM | Potency [3] 42.6 µM

COC(=O)c1ccccc1C(=O)c1cccc2ccccc12
inactive: Potency [1] | Potency [2] | Potency [3]

COc1cc2cc3c4c(cc(OC)c(OC)c4c2cc1OC)CCN3C
inactive: Potency [5] > 46 µM | outcome [10] | Potency [1] | Potency [11]
active: Potency [4] 0.0794 µM | Potency [6] 0.158 µM | Potency [7] 3.98 µM | Potency [8] 3.98 µM | Potency [9] 0.0501 µM

CCN1CCN(Cc2c(O)ccc3c2O/C(=C\C=C\c2ccccc2OC)C3=O)CC1
inactive: Potency [1] | activation [2] 5.66% [at 17.1 µM, percent relative to cAMP agonist control] | Potency [3]

COc1cc2c(c(OC)c1OC)C(c1ccc(C)cc1)CC(=O)O2 (stereo not given)
inactive: Potency [1] | activation [2] 3.46% [at 17.1 µM, percent relative to cAMP agonist control] | Potency [3] | activity change, negative = inhibition [12] 6.91% [at 30.8 µM]

CCN(C(=O)CN1CCN(c2ccccc2O)CC1)c1c(N)n(Cc2ccccc2)c(=O)[nH]c1=O
inactive: Potency [1] | Potency [2] | Potency [3] | Potency [12]

O=S(=O)(NCC(c1ccco1)N1CCc2ccccc21)c1ccccc1 (stereo not given)
inactive: Potency [1] | activation [2] 5.38% [at 17.1 µM, percent relative to cAMP agonist control] | Potency [3] | activity change, negative = inhibition [12] -0.643% [at 30.8 µM]
